Screens as filed in PubChem.
A selection: hits, their analogues and other compounds. The true share with any hit is near 11%.
HPGD block: blocks human HPGD enzyme activity; 4.3% of 150,000 active; purified HPGD, NADH fluorescence kinetic, PGE2 substrate; AID 894; P15428; Potency, µM, most hits filed as inhibitors
Target sequence (P15428 whole entry, looked up): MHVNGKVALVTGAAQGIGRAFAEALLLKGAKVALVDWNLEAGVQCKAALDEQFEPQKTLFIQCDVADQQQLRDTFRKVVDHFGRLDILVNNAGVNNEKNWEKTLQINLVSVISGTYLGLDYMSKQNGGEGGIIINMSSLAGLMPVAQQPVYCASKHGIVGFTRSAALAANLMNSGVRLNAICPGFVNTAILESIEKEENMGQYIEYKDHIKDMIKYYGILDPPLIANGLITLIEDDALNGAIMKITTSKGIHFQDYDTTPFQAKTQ
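NADH formation kinetics: reaction with 30 uM PGE2 and 1 mM NAD+ (final), 20 nM enzyme, Tris-HCl pH 8 with Tween 20, after 15 min compound preincubation at room temperature. Fluorescence change, last versus first of five reads.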
PNC inhibitor: perinucleolar compartment assembly inhibition; PC3M PTB-GFP, PNC prevalence imaging, 16 h; hits give low values; activity change (PNC), negative = inhibition, % at 10 µM; 3.1% of 140,000 active;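 active = readout at or below -70, meaning at least 70% loss of cells showing the perinucleolar compartment, a nuclear body marking cancer cells; inconclusive = readout between -30 and a set limit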
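PC3M cells stably expressing PTB-GFP, 750–1000 cells/well, treated 16 h at 37 °C with compound (23 nl of library stock), in duplicate. After paraformaldehyde fixation and Hoechst stain, imaged at 20x; PNC prevalence scored by image analysis.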
ALDH1A1 block: blocks purified human ALDH1A1 activity; Purified ALDH1A1, NADH fluorescence, propionaldehyde substrate; Potency, µM (doses to about 75.3 µM), most hits filed as inhibitors; 7.3% of 220,000 active; AID 1030; P00352
Numbers stand for hits; n = inactive; u = inconclusive; x = no result shown; [ ] = remark or other dose. Unless noted, calls come from the whole dose curve; as a rule, active = well fitted inhibition curve with a large enough effect (not every such curve was filed as active); inconclusive = small, poorly fitted or top-dose-only effect, or another doubt; inactive = no such curve, though single readings can be large or run the other way.

SMILES	HPGD block	PNC inhibitor	ALDH1A1 block
Cc1ccc(C=Nc2ccccc2C(N)=O)o1	u	-92.8	u
CC(C)NC(=O)NC(=O)COC(=O)c1ccc([N+](=O)[O-])cc1Cl	x	x	n
COCCNC(=O)Cn1c(=O)n(CCCCCC(=O)NCc2ccc3c(c2)OCO3)c(=O)c2sccc21	x	x	n
COc1ccc(NC(=O)C(NCC(C)C)c2ccccc2)cc1Cl (centres undefined)	x	x	1.41µM
COc1ccccc1CCn1c(=O)cnc2cncnc21	x	x	1.4µM
O=C(NCc1ccco1)c1ccc2c(=O)n(CC3CCCO3)c(=S)[nH]c2c1 (centres undefined)	n	n	3.2µM
COc1ccccc1CNC(=O)C1CCCN1S(=O)(=O)c1cccc2cccnc12 (centres undefined)	22.4µM	n	u
Cc1cccc(NC(=O)CSc2nnc([C@@H]3CCCN3C(=O)OC(C)(C)C)o2)c1C	n	n	3.5µM
COc1ccccc1NS(=O)(=O)c1cc(NC(=O)C2CCCC2)ccc1N1CCOCC1	x	x	10µM
Cc1cc(-c2nnc(-c3cc4ccccc4oc3=O)o2)c(C)n1-c1ccccc1	n	n	u
Cn1c(N)c(Sc2ccc(F)cc2)c(=O)n(C)c1=O	x	x	n
Cc1cccc(CNc2ncnc3[nH]ncc23)c1	n	x	n[13.5 µM]
CCN(CC)CCn1c(-c2ccccc2)nc2c(NC3CCCCC3)nc(C)nc21	n	x	u
COc1ccc2cc(CN(CCc3ccccc3)Cc3nnnn3CC3CCCO3)c(=O)[nH]c2c1 (centres undefined)	n	n	0.28µM
O=C1NC2=C(CCc3ccccc32)C(c2ccccc2)N1 (centres undefined)	u	-113	u
O=[N+]([O-])c1ccc(CS(=O)Cc2ccccc2)cc1 (centres undefined)	n	x	n[13.5 µM]
CC(Sc1nnc(-c2cccs2)n1-c1ccccc1)C(=O)NCc1ccc2c(c1)OCO2 (centres undefined)	n	n	n
Cc1cc(C(=O)COC(=O)C2=NNC(=O)CC2)c(C)n1-c1ccccc1	n	u	16µM
O=C(O)COc1ccc(=O)n(-c2ccccc2)n1	n	n	n
CC(=O)NC(=S)NNC(=O)COc1ccc(Br)cc1	x	x	18µM
CC1CCCN(C(=O)CN2CCN(C(=O)c3ccco3)CC2)C1 (centres undefined)	n	u	22.4µM
c1cncc(-c2nc(NCCN3CCOCC3)c3ccccc3n2)c1	n	x	n
O=C(c1cc2c(s1)CCCC2)N1CCN(c2ccccc2)CC1	x	x	22.4µM
CCCCn1c(NCc2ccc3c(c2)OCO3)nc2ccccc21	n	n	n
COc1ccc(C(=O)Nc2nc3c(s2)CCCC3)cc1S(=O)(=O)N1CCCc2ccccc21	u	-123	u
SMILES	HPGD block	PNC inhibitor	ALDH1A1 block
CCOc1ccc(N2C(=O)CC(SC(=NC)Nc3ccc(F)cc3)C2=O)cc1 (centres undefined)	n	-100.0	n
CO[C@H]1C=CO[C@]2(C)Oc3c(C)c(O)c4c(O)c(c5c(c4c3C2=O)NC2(CCN(CC(C)C)CC2)N=5)=NC(=O)C(C)=CC=C[C@@H](C)[C@@H](O)[C@@H](C)[C@@H](O)[C@@H](C)[C@@H](OC(C)=O)[C@@H]1C	n	x	n
COc1ccc(Cl)cc1NC(=O)Cn1c(=O)n2nc(C)nc2c2ccccc21	n	u	7.9µM
Cc1cc(C)cc(O)c1	n	x	u
COc1ccc(Cl)cc1NC(=O)CSc1nc(N2CCCCC2)nc(N2CCCCC2)n1	n	n	n
Cc1ccc2nc(NC(=O)Cn3cc4c(n3)CCCCC4)sc2c1	n	n	n
COc1ccc(C2=Nn3c(nnc3-c3ccco3)SC2)cc1OC	u	n	u
c1ccc(-c2ccccn2)nc1	n	n	n
COC(=O)c1c(NC(=O)c2ccc(N(C)S(=O)(=O)c3ccc(C)cc3)cc2)sc2c1CCCC2	u	n	u
O=C(CC(C(=O)O)c1ccccc1)Nc1cccc2ccccc12 (centres undefined)	n	u	n
O=C(O)CN1C(=O)SC(Nc2ccccc2)C1=O (centres undefined)	n	n	n
CC(=O)c1nn(-c2ccc(Br)cc2)cc1C(=O)c1ccco1	n	n	u
CCOC(=O)c1c(C)c(C(=O)N2CCN(c3ccc(F)cc3)CC2)c(C)n1C	x	x	n
Cc1ccc(-n2c(SCc3cn4ccsc4n3)nc3ccccc3c2=O)cc1	n	n	n
C=CCNC(=O)c1ccc(OC)cc1	x	x	n
Cc1ccccc1OCc1nc(-c2ccc(NC(=O)c3cccs3)cc2)no1	n	n	u
O=c1c([N+](=O)[O-])c(N2CCCCC2)c2ccccc2n1-c1ccccc1	n	n	n
Nc1nc2c(ncn2C2CC(O)C(CO)O2)c(=O)[nH]1 (centres undefined)	n	x	n
O=C1NC(O)=NC1(c1ccccc1)c1ccccc1	n	x	n
O=C(Nc1ccc(F)cc1F)N1CCC(c2nc3ccccc3o2)CC1	x	x	n
CN(CC(=O)Nc1cccc([N+](=O)[O-])c1)S(=O)(=O)c1ccccc1	x	x	n
